From PubChem BioAssay (Tox21) come the findings set out here.

Each structure is given as a SMILES string. “And” between values parts separate entries of the source, which are not always exact repeats. Equal entries are not always repeated. Records with an inconclusive call do not appear. A structure can be active in one record and inactive in another. The source made the active and inactive calls. Calls follow the shape of the dose curve; as a rule, active = well fitted curve in the direction sought with a large enough effect in the repeat runs; inconclusive = weak or mixed curves; inactive = no such curve, though single readings can be large; an effect the other way counts as inactive or inconclusive.

A short description of assay [1]: A CellTox Green Cytotoxicity Assay to monitor cytotoxicity in HEK293 cells - 40 hour (AID 1224871). Also: nearly all actives have a fitted effect of over 45% in size. Also: potency is read from the fitted curve at half-maximal effect. In outline:
(§1)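 Cytotoxicity was tracked continuously in HEK293 cells by a DNA-binding dye excluded from viable cells. Compounds were transferred in DMSO 5 h after seeding; fluorescence was recorded at intervals up to 40 h.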

A short description of assay [2]: qHTS RealTime-Glo MT Cell Viability Assay in HepG2 cells - 8 hour (AID 1224873). Also: nearly all actives have a fitted effect of over 55% in size. In outline:
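HepG2 cells (600/well) mixed with RealTime-Glo MT reagent, settled 5 h at 37 C/5% CO2 before compound addition. Nonlytic NanoLuc luminescence from viable-cell prosubstrate reduction read repeatedly during 40 h treatment at 37 C.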
For orientation: qHTS replaces the single test concentration by a dilution series.

Assay [3] is described as follows: qHTS RealTime-Glo MT Cell Viability Assay in HEK293 cells - 40 hour (AID 1224874). Also: nearly all actives have a fitted effect of over 50% in size. Also: potency is read from the fitted curve at half-maximal effect. As to conditions: RealTime-Glo luminescence; max response: stronger effect = lower value. A digest of the protocol: (§2)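 Nonlytic bioluminescent viability monitoring. HEK293 at 600 cells/well with reagent; 5 h settle; compound transfer by pintool; plates held at 37 C and read at set time points.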

Assay [4] in a line: A CellTox Green Cytotoxicity Assay to monitor cytotoxicity in HEK293 cells - 24 hour (AID 1224875). Also: nearly all actives have a fitted effect of over 45% in size. Also: potency is read from the fitted curve at half-maximal effect. In outline: as §1
Assay [5] is described as follows: A CellTox Green Cytotoxicity Assay to monitor cytotoxicity in HepG2 cells - 16 hour (AID 1224876). Also: nearly all actives have a fitted effect of over 45% in size. Also: potency is read from the fitted curve at half-maximal effect. A digest of the protocol:
(§3)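 Real-time, homogeneous cytotoxicity readout: dead-cell DNA staining by CellTox Green in HepG2 monolayers, fluorescence measured at timed intervals up to 40 h of continuous compound exposure.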

Assay [6] is described as follows: qHTS RealTime-Glo MT Cell Viability Assay in HepG2 cells - 32 hour (AID 1224877). Also: nearly all actives have a fitted effect of over 55% in size. Also: potency is read from the fitted curve at half-maximal effect. In outline:
(§4)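 HepG2 suspension premixed with RealTime-Glo reagents is plated at 600 cells per well and left 5 h at 37 C/5% CO2. Compounds in DMSO then go in, and bioluminescence reflecting viable cell number is recorded over 40 h.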

Assay [7] can be described thus: A CellTox Green Cytotoxicity Assay to monitor cytotoxicity in HepG2 cells - 24 hour (AID 1224878). Also: nearly all actives have a fitted effect of over 45% in size. Also: potency is read from the fitted curve at half-maximal effect. In outline: as §3
The nature of assay [8]: A CellTox Green Cytotoxicity Assay to monitor cytotoxicity in HepG2 cells - 40 hour (AID 1224879). Also: nearly all actives have a fitted effect of over 40% in size. Also: potency is read from the fitted curve at half-maximal effect. In outline: as §3
Assay [9] in a line: qHTS RealTime-Glo MT Cell Viability Assay in HEK293 cells - 0 hour (AID 1224880). Also: nearly all actives have a fitted effect of over 45% in size. Also: potency is read from the fitted curve at half-maximal effect. A digest of the protocol: as §2
Assay [10] in a line: A CellTox Green Cytotoxicity Assay to monitor cytotoxicity in HEK293 cells - 32 hour (AID 1224881). Also: nearly all actives have a fitted effect of over 40% in size. Also: potency is read from the fitted curve at half-maximal effect. In outline:
as §1

Assay [11] is described as follows: A CellTox Green Cytotoxicity Assay to monitor cytotoxicity in HepG2 cells - 0 hour (AID 1224882). Also: nearly all actives have a fitted effect of over 35% in size. Also: potency is read from the fitted curve at half-maximal effect. In outline:
as §3

Assay [12] in a line: A CellTox Green Cytotoxicity Assay to monitor cytotoxicity in HepG2 cells - 32 hour (AID 1224883). Also: nearly all actives have a fitted effect of over 50% in size. Also: potency is read from the fitted curve at half-maximal effect. A digest of the protocol:
as §3

Assay [13] is described as follows: A CellTox Green Cytotoxicity Assay to monitor cytotoxicity in HEK293 cells - 8 hour (AID 1224884). Also: nearly all actives have a fitted effect of over 35% in size. Also: potency is read from the fitted curve at half-maximal effect. In outline: as §1
Assay [14] can be described thus: qHTS RealTime-Glo MT Cell Viability Assay in HepG2 cells - 16 hour (AID 1224885). Also: nearly all actives have a fitted effect of over 50% in size. Also: potency is read from the fitted curve at half-maximal effect. A digest of the protocol:
as §4

Assay [15] in a line: qHTS RealTime-Glo MT Cell Viability Assay in HEK293 cells - 24 hour (AID 1224886). Also: nearly all actives have a fitted effect of over 50% in size. Also: potency is read from the fitted curve at half-maximal effect. In outline:
(§5)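 Reads taken at 0, 8, 16, 24, 32 and 40 h from the same wells. HEK293 cells (600/well) carried RealTime-Glo reagents from seeding, with compound added after a 5 h settle at 37 C.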

Assay [16] is described as follows: qHTS RealTime-Glo MT Cell Viability Assay in HEK293 cells - 8 hour (AID 1224887). A digest of the protocol:
as §2

Assay [17] is described as follows: A CellTox Green Cytotoxicity Assay to monitor cytotoxicity in HEK293 cells - 16 hour (AID 1224888). Also: nearly all actives have a fitted effect of over 35% in size. In outline: as §1
A short description of assay [18]: qHTS RealTime-Glo MT Cell Viability Assay in HepG2 cells - 0 hour (AID 1224889). Also: nearly all actives have a fitted effect of over 50% in size. Also: potency is read from the fitted curve at half-maximal effect. In outline:
as §4

A short description of assay [19]: A CellTox Green Cytotoxicity Assay to monitor cytotoxicity in HepG2 cells - 8 hour (AID 1224890). Also: nearly all actives have a fitted effect of over 45% in size. In outline: as §3
A short description of assay [20]: qHTS RealTime-Glo MT Cell Viability Assay in HEK293 cells - 16 hour (AID 1224872). Also: nearly all actives have a fitted effect of over 50% in size. Also: potency is read from the fitted curve at half-maximal effect. In outline:
as §5
% is scaled to controls: 0 for no effect and ±100 for the full control effect.

As for `C[C@]12CC[C@H]3[C@@H](CCC4=CC(=O)CC[C@@]43C)[C@@H]1CC[C@@H]2C(=O)CO`, the Potency result in assay [1], in assay [2], in assay [4], in [5], in assay [6] and in assay [7] was “inactive” throughout. Further, the Potency entry in [8], in [10], in assay [11], in assay [12], in [13] and in [14] was “inactive” in each case. The Potency entry in [16], in [17] and in assay [19] was “inactive” throughout. Moreover, the Potency in assay [3] is 38.9 µM (active); in assay [9] it was 17.4 µM (active); in assay [15], 24.5 µM (active); in [18] it was 4.36 µM (active) and 9.52 µM (active).

Take `OC1CCCCCCCCCCC1`: the Potency entry in assay [1] is “inactive and 43.6 µM (active)”; in assay [5], 38.9 µM (active); in assay [7], 49.5 µM (active) and 43.6 µM (active); in [8] it was 49.5 µM (active); in assay [10], “inactive and 43.6 µM (active)”; in assay [11], “inactive and 27.5 µM (active)”. Besides, the Potency was 44.1 µM (active) and 43.6 µM (active) in assay [12]; “inactive and 43.6 µM (active)” in [13]. For the same compound, the Potency entry in [20], in assay [2], in assay [6], in [9], in assay [14] and in assay [15] was “inactive” throughout. The Potency result in assay [18] was “inactive”. For the same compound, the max response in assay [3] was -5.96% (inactive) and 2.11% (inactive).

In the case of `CCCCC(CC)COP(=O)(OCC(CC)CCCC)OCC(CC)CCCC` (stereo not drawn), the Potency entry in [1], in assay [20], in assay [2], in assay [4], in assay [5] and in assay [6] was “inactive” in each case. In addition, the Potency result in assay [7], in assay [8], in assay [9], in assay [10], in assay [11] and in assay [12] was “inactive” throughout. Further, the Potency result in assay [13], in assay [14], in assay [16], in [17], in [18] and in [19] was “inactive” each time. The max response in assay [3] was -14.5% (inactive).

On to `c1ccc2sc(SSN3CCOCC3)nc2c1`, for which the Potency in assay [1] is 38.8 µM (active) and 49 µM (active); in assay [20] it was 43.6 µM (active); in assay [3], 19.5 µM (active) and 43.6 µM (active); in [4], 38.8 µM (active); in assay [6], “inactive and 49 µM (active)”; in assay [7], 54.9 µM (active). Moreover, the Potency was 54.8 µM (active) and 49 µM (active) in assay [8]; 38.8 µM (active) and 54.9 µM (active) in [10]; 54.8 µM (active) and 54.9 µM (active) in assay [12]; 54.9 µM (active) in assay [14]; 38.8 µM (active) and 49 µM (active) in assay [15]. For the same compound, the Potency entry in assay [9], in assay [11], in assay [13], in assay [17], in assay [18] and in assay [19] was “inactive” throughout.

For `COc1c(Cl)c(Cl)c(Cl)c(Cl)c1Cl`, the Potency entry in [1], in assay [20], in [2], in assay [4], in assay [5] and in [6] was “inactive” in each case. For the same compound, the Potency result in [7], in assay [8], in assay [9], in assay [10], in assay [11] and in [12] was “inactive” throughout. In addition, the Potency result in assay [13], in assay [14], in assay [17], in assay [18] and in assay [19] was “inactive” each time. In assay [3], the max response is -6.1% (inactive) and 5.51% (inactive).

Regarding `CCCCC(CC)COCC1CO1` (stereo not drawn), the Potency entry in assay [1], in assay [20], in assay [2], in [4], in assay [5] and in assay [6] was “inactive” in each case. The Potency result in [7], in assay [8], in assay [9], in assay [10], in assay [11] and in [12] was “inactive” throughout. Besides, the Potency result in [13], in [14], in [17] and in assay [18] was “inactive” throughout. For the same compound, the max response in assay [3] is 1.02% (inactive) and 0.683% (inactive).

Regarding `COC(=O)c1ccccc1`, the Potency entry in assay [1], in assay [2], in [4], in [5], in [6] and in assay [7] was “inactive” in each case. For the same compound, the Potency entry in assay [8], in [9], in assay [10], in assay [11], in assay [12] and in [13] was “inactive” in each case. In addition, the Potency entry in [14], in assay [16], in assay [17] and in assay [18] was “inactive” in each case. Besides, the Potency in [3] is 12.3 µM (active). Further, in assay [3], the max response is 7.68% (inactive).

`CCC(C)CO` (stereo not drawn): the Potency result in [1], in assay [2], in assay [4], in assay [6], in assay [9] and in [10] was “inactive” throughout. Moreover, the Potency result in assay [13], in [14], in assay [16], in assay [17] and in assay [18] was “inactive” in each case. Moreover, the Potency was 24.5 µM (active) in assay [3]; “inactive and 38.9 µM (active)” in [5]; “inactive and 43.6 µM (active)” in assay [7]; “inactive and 43.6 µM (active)” in assay [8]; “inactive and 43.6 µM (active)” in [11]; “inactive and 43.6 µM (active)” in assay [12]. Moreover, the max response in assay [3] is 4.66% (inactive).

As to `CC(=O)O[C@]1(C(C)=O)CC[C@H]2[C@@H]3C=C(Cl)C4=CC(=O)[C@@H]5C[C@@H]5[C@]4(C)[C@H]3CC[C@@]21C`, the Potency result in [1], in assay [2], in [4], in assay [5], in assay [6] and in assay [7] was “inactive” each time. Moreover, the Potency result in [8], in [9], in assay [10], in [11], in [12] and in assay [13] was “inactive” each time. Also, the Potency entry in assay [16], in assay [17], in assay [18] and in assay [19] was “inactive” in each case. Also, the Potency is 21.9 µM (active) and inactive in assay [20]; 21.9 µM (active) in [3].

For the compound `Cc1c(C(N)=O)cc([N+](=O)[O-])cc1[N+](=O)[O-]`, the Potency entry in assay [1], in assay [20], in [2], in assay [4], in [5] and in assay [6] was “inactive” in each case. Moreover, the Potency result in [7], in assay [8], in [9], in [10], in assay [11] and in assay [12] was “inactive” throughout. For the same compound, the Potency result in [13], in assay [14], in [17], in assay [18] and in assay [19] was “inactive” throughout. Also, the max response in assay [3] was 1.58% (inactive) and 7.25% (inactive).
